We go through 14 compounds from PubChem BioAssay.

The source made the active and inactive calls.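 How the source made its calls, unless noted: active means inhibition above 20% together with a positive visual image hit; inconclusive means visual image hit but inhibition not above 20%; inactive means no visual image hit.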

Assay [1] is described as follows: inhibitors of TNFa-induced NFkB p65 translocation, primary screen, imaging, HUVEC, MLSMR starter and 10KST1 sets (AID 438).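 Further: compound added about 3h40 before a 20 min TNFalpha stimulation.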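 On inhibition: signal is the nuclear over cytoplasmic p65 intensity ratio per well.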 The settings on record: HUVEC TNFa-induced p65 nuclear translocation; cell count: measured here: nuclei count (cytotoxicity indicator), at 2.08 µM; inhibition: at 2 µM, stronger effect = higher value, 0% TNFa-plus-vehicle, 100% no-TNFa wells.
A short description of assay [2]: inhibitors of mutant huntingtin aggregation, primary screen, imaging, exon1htt(103Q)mCFP cells, high-content imaging (AID 483;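 active means visual image review flags a hit and inhibition of aggregation exceeds 20%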;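 further: compound exposure lasted 3 days before fixation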;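 on nuclei count: percent of the per-plate median nuclei count of sample wells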). Particulars: exon1htt(103Q)mCFP cell line, aggregate imaging, at 2 µM; inhibition of aggregation: stronger effect = higher value; nuclei count: measured here: cell count, toxicity.
A short description of assay [3]: inhibitors of E-selectin induction by TNFa, primary screen, imaging, HUVEC, immunofluorescence, MLSMR starter and 10KST1 sets (AID 487;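 active means visually confirmed hit in the image check and inhibition above 20%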;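 on inhibition: signal is fraction of cell area covered by stained E-selectin grains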;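 on nuclei count: 100% = median nuclei count of all wells on the same plate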). The settings on record: HUVEC TNFalpha-induced E-selectin immunofluorescence imaging, at 2 µM; inhibition: stronger effect = higher value; nuclei count: measured here: cell number, toxicity.
In assay [4] the target is Voltage-gated potassium channel subunit beta-2 (Rattus norvegicus) (UniProt P62483). The experiment in a line: KvBeta enzyme negative modulators, primary screen, biochemical, NADPH fluorescence (AID 622;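 active means fluorescence slope higher than the sample average by over 3 SD, cut at about -0.22 in these data, passing the limit was not always enough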;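 further: slope of raw intensity against log time taken from 70 to 1610 s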). The settings on record: recombinant KvBeta, 4-cyanobenzaldehyde reduction, at 10 µM, stronger effect = higher value.
For assay [5] the target is unchanged. Kind of assay: KvBeta positive modulators, primary screen, biochemical, NADPH fluorescence (AID 623;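 active means NADPH fluorescence slope more negative than the mean of all samples by about 3 SD, 99.7% confidence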;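 further: fluorescence intensity change per second fitted from 20 to 320 s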). The settings on record: Recombinant KvBeta, NADPH fluorescence decrease slope, 10 min; at 10 µM; stronger effect = lower value.
Assay [6] concerns the target Alpha-2C adrenergic receptor (Homo sapiens) (UniProt P18825). Kind of assay: modulators of alpha2C/GIRK thallium flux, primary screen, cell-based, HEK293 alpha2C/GIRK1/2 (AID 624;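 active means fluorescence slope after compound addition differing from the mean of all screened samples at 99.7% confidence, in either direction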;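 further: slope of fluorescence ratio to pre-addition baseline per second over 15 to 24 s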). Particulars: thallium flux BTC fluorescence, at 10 µM, actives lie on both sides.
Assay [7] in a line: inhibitors of Sendai virus-induced IRF3 signaling, primary screen, TLR/RLR signaling modifier project, cell-based, Sendai virus stimulus, luciferase, 10K MLSCN set (AID 602276;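 active means inhibition at or above 50% at 10 µM; inactive means inhibition below 50%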;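 further: firefly luciferase from ISG56 promoter only with Renilla not read in this screen; 0% = Sendai virus plus DMSO and 100% = medium plus DMSO without virus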). Particulars: HEK293 RL24 IRF3 luciferase reporter, at 10 µM, stronger effect = higher value.
Assay [8] in a line: inhibitors of poly I:C-induced TLR3 signaling, primary screen, cell-based, poly I:C stimulus, luciferase, 10K MLSCN set (AID 602277;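 active means inhibition of the reporter signal at or above 50%; inactive means inhibition below 50%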). The settings on record: HEK293-TLR3 RL24 IRF3 luciferase reporter, at 10 µM, stronger effect = higher value. A general note: Reporter assays use an easily measured gene product as a stand-in for the process of interest.

Sequence of Voltage-gated potassium channel subunit beta-2 (Rattus norvegicus) (P62483 whole entry, looked up): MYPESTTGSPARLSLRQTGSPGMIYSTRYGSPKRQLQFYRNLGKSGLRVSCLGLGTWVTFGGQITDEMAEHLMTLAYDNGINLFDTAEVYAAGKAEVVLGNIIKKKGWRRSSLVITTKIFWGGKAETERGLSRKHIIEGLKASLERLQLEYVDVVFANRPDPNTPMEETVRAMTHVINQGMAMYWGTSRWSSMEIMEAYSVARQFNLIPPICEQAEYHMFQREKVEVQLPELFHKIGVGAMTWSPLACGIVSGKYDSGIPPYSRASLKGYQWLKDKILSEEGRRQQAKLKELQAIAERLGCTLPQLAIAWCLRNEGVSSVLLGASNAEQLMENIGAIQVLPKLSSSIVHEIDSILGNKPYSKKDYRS
Sequence of Alpha-2C adrenergic receptor (Homo sapiens) (P18825 whole entry, looked up): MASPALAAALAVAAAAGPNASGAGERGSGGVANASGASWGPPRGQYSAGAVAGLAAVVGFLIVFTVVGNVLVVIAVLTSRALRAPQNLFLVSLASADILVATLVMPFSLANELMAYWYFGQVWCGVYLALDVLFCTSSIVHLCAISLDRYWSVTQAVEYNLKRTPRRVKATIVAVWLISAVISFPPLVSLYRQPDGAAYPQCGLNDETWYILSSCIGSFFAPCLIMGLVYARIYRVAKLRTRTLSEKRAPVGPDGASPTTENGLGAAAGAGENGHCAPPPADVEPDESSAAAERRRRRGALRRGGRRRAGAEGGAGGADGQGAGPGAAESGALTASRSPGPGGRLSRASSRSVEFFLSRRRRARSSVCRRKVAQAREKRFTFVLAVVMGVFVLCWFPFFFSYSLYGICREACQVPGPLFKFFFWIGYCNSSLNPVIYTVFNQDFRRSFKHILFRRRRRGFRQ

As to `Cc1n[nH]c(C)c1N1C(=O)c2cccc3cc(Br)cc(c23)C1=O`, the cell count in assay [1] came to 476. In addition, the inhibition was 5.9% (inactive) in assay [1], -36.7% (inactive) in assay [3], 1.78% (inactive) in assay [7] and 27.1% (inactive) in assay [8]. Further, the inhibition of aggregation in assay [2] is -9.9% (inactive). Besides, the nuclei count in assay [2] worked out at 103%; in assay [3], 123%. Besides, in assay [4], the fluorescence slope was -0.375 (inactive). In addition, the NADPH fluorescence slope in assay [5] was -7.7e-05 (inactive). In addition, in assay [6], the slope is 0.00408 (inactive).

On to `O=c1c2cc3ccccc3n2cnn1Cc1ccccc1F`, for which the cell count in assay [1] was 345. For the same compound, the inhibition is -8.5% (inactive) in assay [1], -105% (inactive) in assay [3], -21.7% (inactive) in assay [7] and -7.8% (inactive) in assay [8]. The inhibition of aggregation in assay [2] was 29.9% (inactive). The results for the nuclei count in assay [2] and in assay [3] were 89.6% and 108%, respectively. The fluorescence slope in assay [4] was -0.51 (inactive). For the same compound, the NADPH fluorescence slope in assay [5] was 3.1e-05 (inactive). For the same compound, the slope in assay [6] was 0.00758 (inactive).

With `COc1ccc(CCNC(=O)CSc2nnnn2-c2ccccc2OC)cc1OC`, the cell count in assay [1] was 681. For the same compound, the inhibition is -1.1% (inactive) in assay [1], -10.8% (inactive) in assay [3], 15.3% (inactive) in assay [7] and 31.8% (inactive) in assay [8]. Also, the inhibition of aggregation in assay [2] was 1.5% (inactive). Also, the results for the nuclei count in assay [2] and in assay [3] were 106% and 109%, respectively. Besides, the fluorescence slope in assay [4] is -0.531 (inactive). Further, in assay [5], the NADPH fluorescence slope is -5.1e-05 (inactive). Further, the slope in assay [6] is 0.00687 (inactive).

Take `Cc1ccc(S(=O)(=O)N2CCN(C(=O)CN3CCOCC3)C2C(C)C)cc1` (centres undefined): in assay [1], the cell count amounted to 309. In addition, the inhibition is -5% (inactive) in assay [1], -99.4% (inactive) in assay [3], 4.53% (inactive) in assay [7] and 12.9% (inactive) in assay [8]. The inhibition of aggregation in assay [2] was -6.9% (inactive). Further, the nuclei count in assay [2] and in assay [3] was 105% throughout. In assay [4], the fluorescence slope is -0.621 (inactive). The NADPH fluorescence slope in assay [5] was 6.8e-06 (inactive). For the same compound, the slope in assay [6] is 0.0064 (inactive).

With `CCOC(=O)c1sc(NC(=O)COC(=O)Cn2cnc3ccccc32)c(C(=O)OCC)c1C`, in assay [1], the cell count is 398. The inhibition in assay [1] is 4.3% (inactive); in assay [3], -109% (inactive); in assay [7], 13.7% (inactive); in assay [8], -7.45% (inactive). The inhibition of aggregation in assay [2] is 2.6% (inactive). Also, the nuclei count amounted to 90.6% in assay [2] and 115% in assay [3]. The fluorescence slope in assay [4] was -0.613 (inactive). Moreover, the NADPH fluorescence slope in assay [5] was -3e-05 (inactive). For the same compound, in assay [6], the slope is 0.00913 (inactive).

With `O=C1C/C(=C/NCc2ccccc2)C(=O)N1`, the cell count in assay [1] is 464. For the same compound, the inhibition in assay [1] was -7.4% (inactive); in assay [3], -106% (inactive); in assay [7] it was 4.55% (inactive); in assay [8] it was 30.7% (inactive). Also, in assay [2], the inhibition of aggregation is 22.7% (inactive). Moreover, the nuclei count in assay [2] amounted to 67.6%; in assay [3], 95.9%. In addition, the fluorescence slope in assay [4] was -0.423 (inactive). Also, in assay [5], the NADPH fluorescence slope is -2.2e-05 (inactive). In addition, the slope in assay [6] is 0.0024 (inactive).

In the case of `Clc1cccc(Cl)c1COc1ccncc1`, the cell count in assay [1] worked out at 353. In addition, the inhibition in assay [1] is 4.4% (inactive); in assay [3], 7.5% (inactive); in assay [7] it was -16.2% (inactive); in assay [8] it was -12% (inactive). In addition, the inhibition of aggregation in assay [2] was 11.7% (inactive). The nuclei count was determined as 89.4% in assay [2] and 104% in assay [3]. In assay [4], the fluorescence slope was -0.516 (inactive). The NADPH fluorescence slope in assay [5] is 7.2e-05 (inactive). Besides, in assay [6], the slope is 0.00644 (inactive).

Regarding `O=C(Nc1ccc2c(c1)OCO2)C(c1ccccc1)N1CCC2(CC1)OCCO2` (centres undefined), the cell count in assay [1] turned out to be 649. The inhibition in assay [1] is 2% (inactive); in assay [3], 23.5% (inactive); in assay [7], -14.7% (inactive); in assay [8], 1% (inactive). Moreover, in assay [2], the inhibition of aggregation is -13.5% (inactive). Besides, the nuclei count in assay [2] came out at 107%; in assay [3] it was 115%. In assay [4], the fluorescence slope is -0.51 (inactive). Besides, the NADPH fluorescence slope in assay [5] was 3.6e-05 (inactive). Further, in assay [6], the slope was 0.00477 (inactive).

On to `CCC(=O)N1CCN(c2nc(-c3ccccc3)c3c(c2C#N)CCCC3)CC1`, for which the cell count in assay [1] turned out to be 501. Moreover, the inhibition in assay [1] was 6.3% (inactive); in assay [3], -27.6% (inactive); in assay [7] it was 13.4% (inactive); in assay [8], 44.4% (inactive). In addition, the inhibition of aggregation in assay [2] was 0.7% (inactive). Also, the nuclei count was 98.3% in assay [2] and 108% in assay [3]. In addition, in assay [4], the fluorescence slope was -0.317 (inactive). Further, the NADPH fluorescence slope in assay [5] is -8.2e-07 (inactive). Moreover, the slope in assay [6] was 0.00519 (inactive).

`CON(C)c1nc(Oc2ccc(=O)[nH]n2)nc(N(C)C)n1`: the cell count in assay [1] came out at 678. Also, the inhibition was -6.2% (inactive) in assay [1], -48.5% (inactive) in assay [3], 16.3% (inactive) in assay [7] and 19.3% (inactive) in assay [8]. The inhibition of aggregation in assay [2] is -9.5% (inactive). In addition, the nuclei count in assay [2] amounted to 85.9%; in assay [3], 101%. Also, the fluorescence slope in assay [4] was -0.351 (inactive). Besides, the NADPH fluorescence slope in assay [5] is 1.4e-05 (inactive). Moreover, the slope in assay [6] was 0.00477 (inactive).

As to `COC(=O)Cn1c(=NC(=O)CSCC(=O)Nc2cc(C)on2)sc2ccccc21`, in assay [1], the cell count amounted to 610. Also, the inhibition in assay [1] was -6.9% (inactive); in assay [3], 1.2% (inactive); in assay [7] it was 11.1% (inactive); in assay [8] it was 28.1% (inactive). In assay [2], the inhibition of aggregation was 2.6% (inactive). The nuclei count in assay [2] turned out to be 112%; in assay [3], 111%. The fluorescence slope in assay [4] is -0.417 (inactive). Moreover, the NADPH fluorescence slope in assay [5] is -6.3e-05 (inactive). Moreover, in assay [6], the slope is 0.00506 (inactive).

`Cc1ccc2nc(-c3ccc(S(=O)(=O)N4CCOCC4)cc3)cn2c1`: the cell count in assay [1] came to 591. Further, the inhibition in assay [1] was -9.3% (inactive); in assay [3] it was 7.4% (inactive); in assay [7], 5.63% (inactive); in assay [8], -13.9% (inactive). Moreover, the inhibition of aggregation in assay [2] was -9.3% (inactive). In addition, the nuclei count in assay [2] is 96.7%; in assay [3], 89.1%. Further, the fluorescence slope in assay [4] is -0.0874 (active). Besides, in assay [5], the NADPH fluorescence slope was 1e-05 (inactive). For the same compound, the slope in assay [6] is 0.00713 (inactive).

On to `COC(=O)c1ccc(COc2ccc(C3C4=C(CCCC4=O)Nc4onc(C)c43)cc2)cc1` (centres undefined), for which the cell count in assay [1] amounted to 303. Besides, the inhibition in assay [1] is -4.7% (inactive); in assay [3], -68.7% (inactive); in assay [7] it was -12.9% (inactive); in assay [8], -23% (inactive). Also, in assay [2], the inhibition of aggregation was -8.3% (inactive). Besides, the nuclei count was determined as 112% in assay [2] and 118% in assay [3]. Further, the fluorescence slope in assay [4] was -0.479 (inactive). For the same compound, the NADPH fluorescence slope in assay [5] was -1.7e-05 (inactive). In addition, in assay [6], the slope was 0.00693 (inactive).

In the case of `O=C(O)Cn1cc(C(=O)c2ccco2)c2ccccc21`, the cell count in assay [1] was determined as 316. In addition, the inhibition in assay [1] is 16.3% (inactive); in assay [3], 30.1% (inactive); in assay [7], 0.251% (inactive); in assay [8], 8.5% (inactive). In addition, in assay [2], the inhibition of aggregation was 3.6% (inactive). Moreover, the nuclei count was 108% in assay [2] and 104% in assay [3]. In assay [4], the fluorescence slope is -0.487 (inactive). The NADPH fluorescence slope in assay [5] is -1.2e-05 (inactive). The slope in assay [6] was 0.00668 (inactive).

As a reminder, the inhibition is the relative decrease from the control value, in per cent.
